The values that follow come from ChEMBL document CHEMBL1961873, “Compounds: GSK PKIS; Assays: Nanosyn kinase panel” (2012).

The target of test [1] is Serine/threonine-protein kinase MRCK alpha (Homo sapiens) (UniProt Q5VT25). Particulars: at 0.1 µM.
The target is the same in test [2]. Particulars: at 1 µM.
The target in test [3] is Serine/threonine-protein kinase MRCK beta (Homo sapiens) (UniProt Q9Y5S2). The note with it: at 0.1 µM.
Test [4] has the same target. Particulars: at 1 µM.
The target in test [5] is Ribosomal protein S6 kinase alpha-5 (Homo sapiens) (UniProt O75582). Particulars: at 0.1 µM.
Ribosomal protein S6 kinase alpha-5 (Homo sapiens), sequence (O75582 whole entry, looked up): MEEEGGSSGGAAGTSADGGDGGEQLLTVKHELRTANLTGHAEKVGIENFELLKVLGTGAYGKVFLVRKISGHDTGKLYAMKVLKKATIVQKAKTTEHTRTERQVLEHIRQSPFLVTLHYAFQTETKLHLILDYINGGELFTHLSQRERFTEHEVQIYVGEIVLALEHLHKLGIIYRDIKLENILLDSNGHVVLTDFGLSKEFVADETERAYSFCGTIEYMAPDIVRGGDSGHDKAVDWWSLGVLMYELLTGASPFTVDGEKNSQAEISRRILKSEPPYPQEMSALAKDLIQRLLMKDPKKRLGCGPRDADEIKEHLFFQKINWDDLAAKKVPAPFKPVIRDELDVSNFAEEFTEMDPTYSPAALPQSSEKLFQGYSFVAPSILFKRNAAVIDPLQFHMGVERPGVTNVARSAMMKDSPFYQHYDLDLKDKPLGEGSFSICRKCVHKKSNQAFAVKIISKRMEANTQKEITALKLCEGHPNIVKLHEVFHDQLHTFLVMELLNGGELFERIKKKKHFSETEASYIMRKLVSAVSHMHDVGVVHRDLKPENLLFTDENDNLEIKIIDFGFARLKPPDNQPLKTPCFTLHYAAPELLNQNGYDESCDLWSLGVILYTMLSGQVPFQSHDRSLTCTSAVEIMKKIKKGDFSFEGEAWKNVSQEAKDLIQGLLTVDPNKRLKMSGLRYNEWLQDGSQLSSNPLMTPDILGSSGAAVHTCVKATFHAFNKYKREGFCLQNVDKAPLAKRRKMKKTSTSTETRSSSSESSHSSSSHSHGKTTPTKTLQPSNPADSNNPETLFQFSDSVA
Test [6] has the same target. The note with it: at 1 µM.
The target in test [7] is Ribosomal protein S6 kinase alpha-4 (Homo sapiens) (UniProt O75676). Particulars: at 0.1 µM.
The target is the same in test [8]. The note with it: at 1 µM.
In test [9] the target is Ribosomal protein S6 kinase beta-1 (Homo sapiens) (UniProt P23443). The note with it: at 0.1 µM.
Ribosomal protein S6 kinase beta-1 (Homo sapiens), sequence (P23443 whole entry, looked up): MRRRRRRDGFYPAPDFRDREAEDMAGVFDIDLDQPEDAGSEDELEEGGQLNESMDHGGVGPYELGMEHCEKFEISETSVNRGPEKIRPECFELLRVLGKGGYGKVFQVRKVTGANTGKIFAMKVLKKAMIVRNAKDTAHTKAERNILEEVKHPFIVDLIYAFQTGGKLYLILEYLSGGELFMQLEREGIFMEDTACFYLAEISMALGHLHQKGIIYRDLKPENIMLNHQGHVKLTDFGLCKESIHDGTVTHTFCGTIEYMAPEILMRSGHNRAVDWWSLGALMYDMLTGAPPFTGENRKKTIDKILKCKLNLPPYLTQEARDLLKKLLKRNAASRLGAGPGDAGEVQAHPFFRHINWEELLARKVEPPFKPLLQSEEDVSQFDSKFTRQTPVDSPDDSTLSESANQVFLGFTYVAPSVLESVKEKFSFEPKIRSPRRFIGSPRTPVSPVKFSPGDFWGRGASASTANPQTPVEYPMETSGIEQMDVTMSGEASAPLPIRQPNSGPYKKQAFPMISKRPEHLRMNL
Test [10] has the same target. Particulars: at 1 µM.
The target in test [11] is T1, 3-phosphoinositide-dependent protein kinase 1 (Homo sapiens) (UniProt O15530).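 Also: values are mean inhibition of PDK1.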
T1 sequence (whole entry): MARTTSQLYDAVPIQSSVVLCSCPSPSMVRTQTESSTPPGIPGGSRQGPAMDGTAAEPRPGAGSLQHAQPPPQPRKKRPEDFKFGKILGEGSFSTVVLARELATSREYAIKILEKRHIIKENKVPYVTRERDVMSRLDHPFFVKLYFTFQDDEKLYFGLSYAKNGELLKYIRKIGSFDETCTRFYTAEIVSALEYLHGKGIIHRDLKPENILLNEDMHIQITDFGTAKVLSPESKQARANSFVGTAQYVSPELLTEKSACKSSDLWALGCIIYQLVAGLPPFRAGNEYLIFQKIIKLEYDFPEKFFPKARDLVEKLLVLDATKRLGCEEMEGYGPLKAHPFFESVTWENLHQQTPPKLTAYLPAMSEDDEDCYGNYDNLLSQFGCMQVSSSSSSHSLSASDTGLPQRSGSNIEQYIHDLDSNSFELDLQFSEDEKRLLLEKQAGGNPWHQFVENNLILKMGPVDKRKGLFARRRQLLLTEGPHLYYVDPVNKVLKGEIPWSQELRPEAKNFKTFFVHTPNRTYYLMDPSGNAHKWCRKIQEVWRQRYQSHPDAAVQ
Particulars: at 0.1 µM.

Test [12] has as its target cAMP-dependent protein kinase catalytic subunit alpha (Homo sapiens) (UniProt P17612). Particulars: at 0.1 µM.
The target is the same in test [13]. Particulars: at 1 µM.
Test [14] concerns the target Protein kinase C alpha type (Homo sapiens) (UniProt P17252). Particulars: at 0.1 µM.
Test [15] has the same target. Particulars: at 1 µM.
The target of test [16] is Protein kinase C beta type (Homo sapiens) (UniProt P05771). Particulars: at 0.1 µM.
Protein kinase C beta type (Homo sapiens), sequence (P05771 2-671 limits assumed): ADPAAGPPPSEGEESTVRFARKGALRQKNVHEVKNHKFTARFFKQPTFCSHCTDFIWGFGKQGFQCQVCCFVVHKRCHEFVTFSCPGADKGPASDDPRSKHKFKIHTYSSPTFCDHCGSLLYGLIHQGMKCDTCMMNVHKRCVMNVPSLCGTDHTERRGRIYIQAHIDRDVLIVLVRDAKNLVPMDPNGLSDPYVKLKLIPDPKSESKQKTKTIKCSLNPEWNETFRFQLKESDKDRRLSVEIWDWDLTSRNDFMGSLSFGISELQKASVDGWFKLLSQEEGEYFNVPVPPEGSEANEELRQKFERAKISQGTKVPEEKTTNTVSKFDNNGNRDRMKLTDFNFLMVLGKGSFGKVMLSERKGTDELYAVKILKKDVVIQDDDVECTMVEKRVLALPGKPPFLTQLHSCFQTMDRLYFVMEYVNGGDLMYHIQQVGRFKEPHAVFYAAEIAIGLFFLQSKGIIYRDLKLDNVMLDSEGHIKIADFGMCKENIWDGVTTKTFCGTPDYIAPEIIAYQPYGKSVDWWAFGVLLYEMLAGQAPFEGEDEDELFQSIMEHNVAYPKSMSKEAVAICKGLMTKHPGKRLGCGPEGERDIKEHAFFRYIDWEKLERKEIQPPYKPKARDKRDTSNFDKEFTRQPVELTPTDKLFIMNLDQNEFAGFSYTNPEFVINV
The target is the same in test [17]. The note with it: at 1 µM.
Test [18] has as its target Protein kinase C eta type (Homo sapiens) (UniProt P24723). The note with it: at 0.1 µM.
For test [19] the target is unchanged. Particulars: at 1 µM.
Test [20] has as its target Protein kinase C gamma type (Homo sapiens) (UniProt P05129). The note with it: at 0.1 µM.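 Also: values are mean percent inhibition of PKC gamma.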

Serine/threonine-protein kinase MRCK beta (Homo sapiens), sequence (Q9Y5S2 whole entry): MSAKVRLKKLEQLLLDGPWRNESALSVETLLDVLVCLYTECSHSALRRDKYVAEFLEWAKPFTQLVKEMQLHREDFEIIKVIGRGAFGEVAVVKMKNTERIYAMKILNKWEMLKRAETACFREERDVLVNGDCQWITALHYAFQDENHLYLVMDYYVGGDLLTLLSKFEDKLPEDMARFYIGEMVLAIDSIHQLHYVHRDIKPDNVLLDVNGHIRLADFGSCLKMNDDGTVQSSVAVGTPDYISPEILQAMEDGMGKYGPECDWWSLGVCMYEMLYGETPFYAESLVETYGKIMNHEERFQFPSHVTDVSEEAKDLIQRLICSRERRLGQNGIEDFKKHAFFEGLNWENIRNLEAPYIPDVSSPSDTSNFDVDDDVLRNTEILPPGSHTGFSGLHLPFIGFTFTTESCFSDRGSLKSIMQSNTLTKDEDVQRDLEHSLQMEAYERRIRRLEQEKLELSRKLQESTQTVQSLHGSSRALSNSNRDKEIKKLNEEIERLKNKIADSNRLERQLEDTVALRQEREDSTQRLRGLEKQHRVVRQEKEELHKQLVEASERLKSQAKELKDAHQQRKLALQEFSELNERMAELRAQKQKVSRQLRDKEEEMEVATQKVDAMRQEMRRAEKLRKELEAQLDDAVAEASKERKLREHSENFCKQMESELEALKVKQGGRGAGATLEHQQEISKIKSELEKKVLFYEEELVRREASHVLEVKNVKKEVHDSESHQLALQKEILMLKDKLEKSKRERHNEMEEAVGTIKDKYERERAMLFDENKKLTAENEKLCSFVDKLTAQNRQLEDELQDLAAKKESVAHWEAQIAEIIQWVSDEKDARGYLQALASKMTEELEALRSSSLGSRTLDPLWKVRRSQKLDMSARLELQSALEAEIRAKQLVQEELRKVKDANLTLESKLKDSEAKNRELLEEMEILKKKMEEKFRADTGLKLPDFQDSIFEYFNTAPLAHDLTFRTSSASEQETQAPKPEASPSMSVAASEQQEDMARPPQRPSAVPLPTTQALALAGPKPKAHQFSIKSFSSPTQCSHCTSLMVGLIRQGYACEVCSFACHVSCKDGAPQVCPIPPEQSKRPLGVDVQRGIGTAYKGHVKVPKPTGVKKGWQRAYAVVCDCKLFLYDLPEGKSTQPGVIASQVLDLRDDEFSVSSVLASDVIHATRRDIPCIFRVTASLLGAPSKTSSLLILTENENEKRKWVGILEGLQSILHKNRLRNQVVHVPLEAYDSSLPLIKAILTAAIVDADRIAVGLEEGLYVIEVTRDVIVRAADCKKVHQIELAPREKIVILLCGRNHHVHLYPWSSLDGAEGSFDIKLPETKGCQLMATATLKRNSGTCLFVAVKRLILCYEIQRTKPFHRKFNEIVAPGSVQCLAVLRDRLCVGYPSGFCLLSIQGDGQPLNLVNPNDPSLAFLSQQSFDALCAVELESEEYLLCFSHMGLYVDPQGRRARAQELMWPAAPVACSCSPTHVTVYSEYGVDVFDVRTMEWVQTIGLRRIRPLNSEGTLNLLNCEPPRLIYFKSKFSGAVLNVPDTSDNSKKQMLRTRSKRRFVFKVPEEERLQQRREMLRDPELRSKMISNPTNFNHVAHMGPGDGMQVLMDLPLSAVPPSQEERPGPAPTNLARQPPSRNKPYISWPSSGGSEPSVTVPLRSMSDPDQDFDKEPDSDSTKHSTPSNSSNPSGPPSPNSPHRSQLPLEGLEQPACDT
Protein kinase C eta type (Homo sapiens), sequence (P24723 whole entry): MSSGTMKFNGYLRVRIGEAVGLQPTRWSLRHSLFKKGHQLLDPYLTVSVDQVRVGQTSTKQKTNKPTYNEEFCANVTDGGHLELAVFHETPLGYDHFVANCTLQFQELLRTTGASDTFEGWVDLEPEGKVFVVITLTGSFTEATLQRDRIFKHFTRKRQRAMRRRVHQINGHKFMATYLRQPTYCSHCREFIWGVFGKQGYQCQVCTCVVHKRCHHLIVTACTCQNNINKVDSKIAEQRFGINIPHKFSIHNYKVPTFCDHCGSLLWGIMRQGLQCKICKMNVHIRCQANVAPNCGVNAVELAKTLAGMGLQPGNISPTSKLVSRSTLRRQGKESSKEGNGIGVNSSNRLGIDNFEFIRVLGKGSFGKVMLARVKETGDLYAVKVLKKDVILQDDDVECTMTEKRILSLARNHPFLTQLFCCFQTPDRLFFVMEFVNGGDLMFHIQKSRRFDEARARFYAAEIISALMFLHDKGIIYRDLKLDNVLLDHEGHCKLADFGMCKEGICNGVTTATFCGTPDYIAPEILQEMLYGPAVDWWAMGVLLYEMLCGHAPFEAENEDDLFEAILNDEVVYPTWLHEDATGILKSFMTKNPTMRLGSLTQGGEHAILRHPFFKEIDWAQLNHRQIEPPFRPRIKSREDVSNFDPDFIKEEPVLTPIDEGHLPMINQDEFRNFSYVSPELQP

Take `COc1cc2ncnc(Nc3ccc(C)c(O)c3)c2cc1OC`: the inhibition in [1] is 0.29%; in [2] it was 0.79%; in [3] it was 1.59%; in [4] it was 0.25%; in test [5], 5.09%; in test [6] it was 4.76%. Further, the inhibition in test [7] amounted to 4.36%; in test [8] it was 2.32%; in [9] it was 3.34%; in [10], 2.36%; in [11], 1.3%; in test [12] it was 2.17%. Also, the inhibition in [13] is 3.17%; in test [14], 1.06%; in test [15], 3.24%; in [16], 1.28%; in test [17] it was 5.43%; in test [18], 3.76%. Besides, the inhibition amounted to 0.65% in test [19] and 2.11% in test [20].

In the case of `Cc1ccc2c(c1)/C(=N/Nc1ccc(S(N)(=O)=O)cc1)C(=O)N2`, the inhibition in test [1] is 0.22%; in test [2] it was 1.3%; in test [3], -0.79%; in [4], 1.36%; in test [5], 0.95%; in test [6], 1.23%. For the same compound, the inhibition in test [7] is -1.41%; in [8], 2.32%; in test [9], 0.52%; in test [10], 2.59%; in test [11], 0.19%; in [12], 0.27%. The inhibition was 1.28% in [13]; 0.13% in test [14]; -0.36% in test [15]; -0.92% in test [16]; 0.39% in test [17]; -0.77% in test [18]. Further, the inhibition in [19] was -1.47%; in test [20], -1.71%.

Turning to `Cc1cc(Cl)cc2c1NC(=O)C2=NNc1ccc(S(N)(=O)=O)cc1`, the inhibition is 0.98% in [1]; 2.69% in test [2]; 0.17% in [3]; -0.38% in test [4]; 3.06% in [5]; 2.08% in test [6]. The inhibition came to 2.85% in test [7]; 3.47% in test [8]; 0.25% in [9]; 2.34% in [10]; 0.95% in test [11]; 1.21% in [12]. The inhibition in test [13] was 1.37%; in test [14], 0.07%; in test [15] it was -0.61%; in test [16], 0.78%; in test [17], 2.56%; in test [18], -0.95%. Moreover, the inhibition was 2.95% in test [19] and 0.4% in test [20].

On to `C[C@@H](Oc1cc(-n2cnc3ccc(OCC4CCN(C)CC4)cc32)sc1C(N)=O)c1ccccc1C(F)(F)F`, for which the inhibition in test [1] was 0.6%; in test [2], 5.18%; in [3], 0.07%; in [4] it was 0.75%; in [5], -2.08%; in test [6] it was -0.6%. Moreover, the inhibition in test [7] was 0%; in test [8], 2.52%; in test [9] it was 0.24%; in test [10], 5.55%; in test [11], 0.45%; in test [12] it was -0.41%. Moreover, the inhibition was 1.15% in test [13]; 0.1% in [14]; 9.63% in [15]; 0.2% in test [16]; 5.91% in [17]; -5.73% in test [18]. Besides, the inhibition in test [19] was found to be 5.16%; in test [20], 3.29%.

On to `COC(=O)c1ccc2c(c1)C(=Cc1cc(Br)c(O)c(Br)c1)C(=O)N2`, for which the inhibition in test [1] is 5.51%; in [2], 5.34%; in test [3], -0.51%; in test [4] it was -0.15%; in [5] it was 7.14%; in [6], 12.2%. Besides, the inhibition in test [7] was 2.52%; in test [8], 6.18%; in test [9], 1.57%; in test [10], 3.47%; in test [11], -0.14%; in test [12], 1.68%. Also, the inhibition in [13] is 0.85%; in test [14], 0.87%; in [15] it was 2.31%; in test [16], -0.23%; in [17], -0.51%; in test [18], 2.26%. In addition, the values for the inhibition in test [19] and in test [20] were 3.91% and 1.07%, respectively.

With `Cc1cc(O)cc(C)c1/C=C/c1cncc(C(=O)N(C)C)c1`, the inhibition turned out to be 0.02% in [1]; 0.32% in [2]; 0.83% in test [3]; 1.36% in test [4]; 2% in test [5]; 4.09% in [6]. The inhibition in [7] came to 1.39%; in test [8], 2.46%; in test [9] it was 0.39%; in test [10], 3.03%; in [11] it was 4.18%; in test [12], 1.98%. The inhibition in [13] stood at 0.93%; in test [14] it was 0.28%; in [15] it was 1.71%; in test [16] it was 0.67%; in test [17], 1.26%; in test [18], 3%. Besides, the inhibition in [19] came to 4.61%; in test [20], 1.75%.

For `NS(=O)(=O)c1cccc(Nc2cc(-c3ccc(F)cc3)n[nH]2)c1`, the inhibition was -0.33% in test [1]; 4.84% in [2]; -0.58% in [3]; 2.02% in test [4]; 9.72% in test [5]; 11.4% in [6]. The inhibition in test [7] was determined as 3.37%; in [8], 5.59%; in [9] it was 1.79%; in test [10] it was 3.12%; in test [11] it was 0.96%; in test [12], 5.01%. Further, the inhibition in test [13] was 6.49%; in [14], 0.02%; in test [15], 1.69%; in test [16] it was 2.83%; in test [17], 6%; in [18] it was 2.29%. Moreover, the inhibition in test [19] was 5.6%; in test [20], 4.38%.
